As usually defined, the AC50 is the concentration giving half of the maximal activity seen.

Where “and” joins values, the source holds several entries; their conditions need not be identical. Equal entries are not always repeated. Records with an inconclusive call do not appear. Calls of active or inactive are those of the source. The calls were made as follows, unless noted: active = hit-call score of the fitted dose curve at least 0.9, where 1 is the maximum; inconclusive = response in the unintended direction; inactive = score below 0.9.

In assay [1] the test system is Sodium/Iodide Symporter (NIS), SLC5A5 (gene 6528). The experiment in a line: CPHEA_Stoker_NIS_Inhibition_RAIU: CPHEA's Radioactive Iodide Uptake (RAIU) Assay for Sodium/Iodide Symporter (NIS) Inhibition, Stoker and Laws Labs (AID 2283841). The essentials: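 Test chemicals, six concentrations from 0.001 to 100uM in 0.5% DMSO, were co-incubated with carrier-free 125I (final 329pM) on hNIS-HEK293T-EPA monolayers in pH 7.4 HEPES-buffered HBSS. Plates stood 2 hours at room temperature, then were washed cold and counted.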

A short description of assay [2]: CPHEA_Stoker_NIS_Cytotoxicity: Cytotoxicity Assessment for CPHEA's Radioactive Iodide Uptake (RAIU) Assay for Sodium/Iodide Symporter (NIS) Inhibition, Stoker and Laws Labs (AID 2283897).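 As to AC50: active means loss of ATP signal versus DMSO meaning cytotoxicity.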 The essentials:
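Viability in hNIS-HEK293T-EPA cells is scored as a drop in luciferase-detected ATP following 2-hour room-temperature exposure (0.001–100uM; triplicate wells, three cell passages), with DMSO as negative control.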

Assay [3] deals with Nuclear receptor subfamily 1 group I member 2 (Mus musculus) (UniProt O54915). The experiment in a line: ATG_mPXR_XSP2: Attagene TRANS-FACTORIAL Multi-Species (XSP1) HepG2 Assay for mouse Pregnane X Receptor (PXR) (AID 2283831). The essentials:
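Reporter transcripts were quantified by RT-PCR, FAM primer extension, HpaI digestion and capillary electrophoresis after 24 h of chemical exposure in transiently transfected HepG2 cells carrying chimeric receptor-GAL4 constructs; DMSO served as baseline.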

For assay [4], the target named is zebrafish Thyroid Hormone Receptor alpha (TRa), thraa (gene 30670) (UniProt Q98867). The experiment in a line: ATG_zfTRa_XSP2: Attagene TRANS-FACTORIAL Multi-Species (XSP1) HepG2 Assay for zebrafish Thyroid Hormone Receptor alpha (TRa) (AID 2283832).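 Also: actives raise zebrafish TRa-Gal4 reporter transcript above DMSO baseline.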 The essentials: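 Chimeric receptor-Gal4 activity was assessed in transfected human liver HepG2 cells 24 h after dosing, using reporter transcript levels detected by RT-PCR and capillary electrophoresis. DMSO served as baseline.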
Sequence of zebrafish Thyroid Hormone Receptor alpha (TRa), thraa (gene 30670) (Q98867 whole entry, looked up, the tested form may be a part): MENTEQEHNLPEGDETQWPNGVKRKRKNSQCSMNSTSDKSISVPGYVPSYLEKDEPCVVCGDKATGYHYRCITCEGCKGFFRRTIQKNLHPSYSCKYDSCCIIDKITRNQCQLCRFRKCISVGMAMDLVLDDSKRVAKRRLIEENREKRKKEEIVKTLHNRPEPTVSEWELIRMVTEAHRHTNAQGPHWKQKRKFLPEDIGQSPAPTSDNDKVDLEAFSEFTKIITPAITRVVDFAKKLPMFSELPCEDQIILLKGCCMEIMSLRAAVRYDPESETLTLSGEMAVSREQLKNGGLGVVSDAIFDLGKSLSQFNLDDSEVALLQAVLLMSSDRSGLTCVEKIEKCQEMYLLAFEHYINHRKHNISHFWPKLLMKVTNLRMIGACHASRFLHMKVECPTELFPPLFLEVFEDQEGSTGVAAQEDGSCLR

Assay [5] has as its system zebrafish Peroxisome Proliferator-activated Receptor gamma (PPARg), gene 557037. The experiment in a line: ATG_zfPPARg_XSP2: Attagene TRANS-FACTORIAL Multi-Species (XSP2) HepG2 Assay for zebrafish Peroxisome Proliferator-activated Receptor gamma (PPARg) (AID 2283833).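 Also: actives increase reporter signal over DMSO so AC50 reflects activation.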 The procedure, abridged: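 Multi-species TRANS format in HepG2, 24 h dosing; medium also contained 3 nM 6-alpha-fluorotestosterone and 1.5 nM norgestrel to stimulate androgen receptor. Zebrafish PPARg-GAL4 induced reporter mRNA was measured by RT-PCR/capillary electrophoresis.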

Assay [6] has as its system turtle Thyroid Hormone Receptor, alpha (TRa), gene 101949057. The experiment in a line: ATG_trTRa_XSP2: Attagene TRANS-FACTORIAL Multi-Species (XSP1) HepG2 Assay for turtle Thyroid Hormone Receptor, alpha (TRa) (AID 2283834).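 Also: hits raise reporter mRNA over the DMSO baseline so AC50 marks activators.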 The procedure, abridged: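 Transfection of HepG2 with multiple reporter transcription units, then chemical dosing for 24 h. Total RNA was reverse-transcribed, reporter sequences PCR-amplified and FAM-labelled, then sized by capillary electrophoresis. DMSO served as baseline.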

A short description of assay [7]: ATG_XTT_Cytotoxicity_XSP2: Cytotoxicity Assessment in the Attagene TRANS-FACTORIAL Multi-Species (XSP2) HepG2 Assay (AID 2283837). The essentials: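 HepG2 cells, transiently transfected with multiple reporter constructs, exposed to chemical for 24 h. Cell number assessed with XTT fluorescence read-out; loss of signal fitted relative to DMSO.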
Assay [8] has as its target human Thyroid hormone Receptor alpha (TRa), THRA (gene 7067) (UniProt P10827). The experiment in a line: ATG_hTRa_XSP2: Attagene TRANS-FACTORIAL Multi-Species (XSP2) HepG2 Assay for human Thyroid hormone Receptor alpha (TRa) (AID 2283838). The essentials:
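HepG2 cells transiently transfected with multiplexed GAL4-UAS reporter units and exogenous NR-GAL4 chimeras; 24 h chemical exposure with 3 nM 6-alpha-fluorotestosterone and 1.5 nM norgestrel present. Reporter mRNA measured by RT-PCR, FAM labelling, HpaI digestion, capillary electrophoresis; gain-of-signal versus DMSO.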

Assay [9] addresses frog Thyroid hormone Receptor alpha (TRa), thra-a (gene 397942) (UniProt P15204). The experiment in a line: ATG_frTRa_XSP2: Attagene TRANS-FACTORIAL Multi-Species (XSP2) HepG2 Assay for frog Thyroid hormone Receptor alpha (TRa) (AID 2283839). The essentials:
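Transfect HepG2 with multiple reporter units (GAL4-UAS), dose chemical, incubate 24 h. Isolate RNA, reverse-transcribe, PCR-amplify reporter, label with 6-FAM by primer extension, digest with HpaI, run capillary electrophoresis; induction scored against DMSO.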

The target of assay [10] is human Thyroid hormone Receptor beta (TRb), THRB (gene 7068) (UniProt P10828). The experiment in a line: ATG_hTRb_XSP2: Attagene TRANS-FACTORIAL Multi-Species (XSP2) HepG2 Assay for human Thyroid hormone Receptor beta (TRb) (AID 2283840).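 Also: actives raise reporter mRNA so potency reflects agonist-like gain of signal.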 The essentials:
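Transient transfection of human HepG2 with multi-species NR-Gal4/GAL4-UAS reporter constructs; 24 h compound treatment; RNA isolation, reverse transcription, PCR and HpaI digest; capillary electrophoresis of labeled fragments; activity fitted upward versus DMSO.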

Assay [11] is described as follows: CEETOX_H295R_11DCORT_noMTC: CeeTox H295R High-throughput Steroidogenesis Assay for 11-Deoxycortisol (11DCORT), maximum tolerated concentration (MTC) filtered results only (AID 2283911; active = hit-call score of the fitted dose curve at least 0.9, where 1 is the maximum; inactive = score below 0.9). The settings on record: actives raise or lower the signal. The essentials: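 Steroidogenesis was stimulated in H295R cells with 10 uM forskolin for 48 h before a 48 h chemical exposure. Secreted 11-deoxycortisol was measured by tandem mass spectrometry and fitted bidirectionally against DMSO controls.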

The nature of assay [12]: CEETOX_H295R_OHPREG_noMTC: CeeTox H295R High-throughput Steroidogenesis Assay for OH-Pregnenolone (OHPREG), maximum tolerated concentration (MTC) filtered results only (AID 2283912; active = hit-call score of the fitted dose curve at least 0.9, where 1 is the maximum; inactive = score below 0.9). The conditions noted are these: actives raise or lower the signal. The essentials: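 Steroidogenesis in H295R cells (OECD 456, modified): after 48 h forskolin priming and 48 h chemical treatment, secreted 17alpha-hydroxypregnenolone is measured by HPLC-MS/MS. Activity is fitted in both directions against DMSO; concentrations are not filtered by MTT-based MTC.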

The nature of assay [13]: CEETOX_H295R_OHPROG_noMTC: CeeTox H295R High-throughput Steroidogenesis Assay for OH-Progesterone (OHPROG), maximum tolerated concentration (MTC) filtered results only (AID 2283914; active = hit-call score of the fitted dose curve at least 0.9, where 1 is the maximum; inactive = score below 0.9). The conditions noted are these: actives raise or lower the signal. The procedure, abridged:
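Forskolin 10 uM, 48 h prestim → test cmpd in DMSO (0.1% final), 48 h → medium MTBE extraction → LC-MS/MS quant of 17alpha-OH-progesterone. Bidirectional fit vs DMSO; no MTT-based MTC filtering.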

Assay [14] can be described thus: CEETOX_H295R_ANDR_noMTC: CeeTox H295R High-throughput Steroidogenesis Assay for Androstenedione (ANDR), maximum tolerated concentration (MTC) filtered results only (AID 2283915; active = hit-call score of the fitted dose curve at least 0.9, where 1 is the maximum; inactive = score below 0.9). The settings on record: actives raise or lower the signal. The essentials: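 H295R cells, passage 10 or below, prestimulated 48 h with 10 uM forskolin, then exposed 48 h to chemical in 0.1% DMSO. Medium androstenedione extracted with MTBE, quantified by HPLC-MS/MS; concentrations not MTC-filtered; bidirectional fit versus DMSO.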

Assay [15] can be described thus: CEETOX_H295R_CORTISOL_noMTC: CeeTox H295R High-throughput Steroidogenesis Assay for Cortisol, maximum tolerated concentration (MTC) filtered results only (AID 2283916; active = hit-call score of the fitted dose curve at least 0.9, where 1 is the maximum; inactive = score below 0.9). The settings on record: actives raise or lower the signal. The procedure, abridged:
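Cortisol secretion measured by LC-MS/MS after 48 h chemical treatment (final 0.1% DMSO) of forskolin-primed (10 uM, 48 h) H295R cells; gain or loss fitted relative to DMSO, without maximum-tolerated-concentration filtering.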

Assay [16] can be described thus: CEETOX_H295R_CORTIC_noMTC: CeeTox H295R High-throughput Steroidogenesis Assay for Corticosterone (CORTIC), maximum tolerated concentration (MTC) filtered results only (AID 2283917; active = hit-call score of the fitted dose curve at least 0.9, where 1 is the maximum; inactive = score below 0.9). The settings on record: actives raise or lower the signal. The procedure, abridged:
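Following OECD 456 with minor changes, H295R cultures received 10 uM forskolin for 48 h, then test chemical at 0.1% DMSO for 48 h. Media steroids were extracted and measured by LC-MS/MS.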

Assay [17] is described as follows: CEETOX_H295R_DOC_noMTC: CeeTox H295R High-throughput Steroidogenesis Assay for DOC, maximum tolerated concentration (MTC) filtered results only (AID 2283918; active = hit-call score of the fitted dose curve at least 0.9, where 1 is the maximum; inactive = score below 0.9). The settings on record: actives raise or lower the signal. The procedure, abridged:
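11-Deoxycorticosterone secreted by human adrenal H295R cells quantified by HPLC-MS/MS after 48 h chemical exposure (0.1% DMSO), following 48 h 10 uM forskolin prestimulation. Concentrations not filtered by MTT-derived MTC; bidirectional fitting.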

Assay [18] can be described thus: CEETOX_H295R_ESTRADIOL_noMTC: CeeTox H295R High-throughput Steroidogenesis Assay for Estradiol, maximum tolerated concentration (MTC) filtered results only (AID 2283919; active = hit-call score of the fitted dose curve at least 0.9, where 1 is the maximum; inactive = score below 0.9). The conditions noted are these: actives raise or lower the signal. The procedure, abridged:
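H295R human adrenal cells pre-stimulated 48 h with 10 uM forskolin, then exposed 48 h to chemical (0.1% DMSO final). Estradiol in medium measured by HPLC-MS/MS after MTBE extraction and dansyl derivatization; bidirectional fit versus DMSO, concentrations not MTT-filtered.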

Sequence of human Thyroid hormone Receptor beta (TRb), THRB (gene 7068) (P10828 whole entry, looked up, the tested form may be a part): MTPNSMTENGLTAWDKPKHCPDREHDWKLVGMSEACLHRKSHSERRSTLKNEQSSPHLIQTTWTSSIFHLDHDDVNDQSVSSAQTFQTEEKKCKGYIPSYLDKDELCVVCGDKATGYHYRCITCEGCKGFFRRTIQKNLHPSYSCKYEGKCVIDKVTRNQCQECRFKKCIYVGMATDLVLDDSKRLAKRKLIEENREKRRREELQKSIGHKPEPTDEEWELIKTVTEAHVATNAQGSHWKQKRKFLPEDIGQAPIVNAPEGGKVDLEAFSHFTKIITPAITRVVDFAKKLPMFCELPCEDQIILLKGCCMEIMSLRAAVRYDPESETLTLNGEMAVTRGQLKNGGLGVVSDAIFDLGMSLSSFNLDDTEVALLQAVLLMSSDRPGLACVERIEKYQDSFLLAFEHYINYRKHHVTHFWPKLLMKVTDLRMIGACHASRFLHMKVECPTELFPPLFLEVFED
Sequence of Nuclear receptor subfamily 1 group I member 2 (Mus musculus) (O54915 whole entry, looked up, the tested form may be a part): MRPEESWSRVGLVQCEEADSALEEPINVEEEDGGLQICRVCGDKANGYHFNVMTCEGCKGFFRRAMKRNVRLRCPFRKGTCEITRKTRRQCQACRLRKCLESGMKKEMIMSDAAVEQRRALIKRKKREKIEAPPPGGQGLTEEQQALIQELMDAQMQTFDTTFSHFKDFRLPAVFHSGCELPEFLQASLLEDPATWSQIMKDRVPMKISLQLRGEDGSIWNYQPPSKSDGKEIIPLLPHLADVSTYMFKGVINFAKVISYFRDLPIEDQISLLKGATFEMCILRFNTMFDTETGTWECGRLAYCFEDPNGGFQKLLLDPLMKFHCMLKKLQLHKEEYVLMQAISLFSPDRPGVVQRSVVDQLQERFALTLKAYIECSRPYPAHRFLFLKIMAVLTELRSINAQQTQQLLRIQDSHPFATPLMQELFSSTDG
Sequence of human Thyroid hormone Receptor alpha (TRa), THRA (gene 7067) (P10827 whole entry, looked up, the tested form may be a part): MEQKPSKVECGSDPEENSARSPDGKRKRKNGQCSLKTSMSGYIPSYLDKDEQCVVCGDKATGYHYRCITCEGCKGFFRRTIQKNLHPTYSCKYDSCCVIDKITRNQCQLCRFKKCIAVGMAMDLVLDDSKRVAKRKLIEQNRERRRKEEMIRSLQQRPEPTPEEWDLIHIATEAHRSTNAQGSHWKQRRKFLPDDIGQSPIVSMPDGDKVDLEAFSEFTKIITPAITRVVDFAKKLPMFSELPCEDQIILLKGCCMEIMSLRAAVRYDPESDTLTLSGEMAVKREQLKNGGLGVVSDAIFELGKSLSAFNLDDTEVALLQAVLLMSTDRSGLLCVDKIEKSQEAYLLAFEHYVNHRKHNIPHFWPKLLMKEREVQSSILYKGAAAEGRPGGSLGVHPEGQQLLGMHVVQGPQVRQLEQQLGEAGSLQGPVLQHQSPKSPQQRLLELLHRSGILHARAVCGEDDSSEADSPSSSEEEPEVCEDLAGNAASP
Sequence of frog Thyroid hormone Receptor alpha (TRa), thra-a (gene 397942) (P15204 whole entry, looked up, the tested form may be a part): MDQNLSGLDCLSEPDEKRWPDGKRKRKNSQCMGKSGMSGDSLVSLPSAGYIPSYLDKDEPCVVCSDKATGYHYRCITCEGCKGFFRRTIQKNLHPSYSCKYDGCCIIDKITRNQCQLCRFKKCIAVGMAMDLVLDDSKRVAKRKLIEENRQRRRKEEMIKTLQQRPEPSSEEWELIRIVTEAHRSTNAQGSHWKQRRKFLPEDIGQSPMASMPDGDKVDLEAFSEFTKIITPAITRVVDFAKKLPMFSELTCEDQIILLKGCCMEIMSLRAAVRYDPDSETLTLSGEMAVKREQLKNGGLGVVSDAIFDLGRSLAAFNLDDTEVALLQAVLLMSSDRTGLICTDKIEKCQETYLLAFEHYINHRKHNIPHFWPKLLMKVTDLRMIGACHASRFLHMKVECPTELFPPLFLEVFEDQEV

For the compound `Cc1ccc([N+](=O)[O-])cc1N`, the result in assay [1] and in [2] was inactive.

On to `C=C1C[C@H]2[C@@H]3C=C(C)C4=CC(=O)CC[C@]4(C)[C@H]3CC[C@]2(C)[C@@]1(OC(C)=O)C(C)=O`, for which the AC50 in assay [3] is 931 nM (active) and 619 nM (active). Further, the call in [4], in assay [5], in [6], in [7], in [8] and in assay [9] was inactive. Also, the compound was called inactive in assay [10], in [1] and in [2].

For the compound `CN(C)c1ccc2nc3ccc(=[N+](C)C)cc-3sc2c1`, in assay [1], the result was inactive. In addition, the AC50 in assay [2] is 50 µM (active).

Regarding `N#Cc1ccc(C(c2ccc(C#N)cc2)n2cncn2)cc1`, the compound was classed as inactive in [11], in assay [12], in assay [13], in [14], in assay [16] and in [17]. The AC50 in assay [15] was 4.92 µM (active); in [18], 0.0183 µM (active).

For the compound `CCCC=C(C=O)CC`, the outcome in [11], in assay [12], in assay [13], in [15], in assay [16] and in assay [17] was inactive. Moreover, the compound was classed as inactive in assay [18].

As to `C=CCOC(=O)c1ccc(C(=O)OCC=C)c(C(=O)OCC=C)c1`, the concentration at half-maximal activity (AC50) in assay [1] was 10.2 µM (active). In addition, the result in assay [2] was inactive.

As to `CCCCCCCCCCCCCCCCCCOS(=O)(=O)O`, the result in assay [1] and in [2] was inactive.

In the case of `c1ccc(Nc2cccc3ccccc23)cc1`, the AC50 in assay [1] is 21.5 µM (active). The outcome in assay [2] was inactive.

Turning to `O=C(Nc1ccccc1)c1cc(Cl)ccc1O`, the half-maximal activity concentration (AC50) in assay [1] was 0.851 µM (active). Moreover, in [2], the result was inactive.

For the origin of these results see PubChem BioAssay (EPA / NIEHS).
